In the supplement of paper PMC11219838:

system: Meloidogyne hapla J2; assay: proportion of mobile M. hapla J2 relative to DMSO control (fraction of DMSO control); higher = more viable, less nematicidal, active = 0.7 or less; settings: 60 µM; 5 days; temperature: 20 °C
Procedure: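 DODA library (846 commercial 1,3,4- and 1,2,4-oxadiazole compounds plus commercial nematicide controls) screened at a single dose of 60 µM (0.6% DMSO) in 96-well plates, two biological replicates. Read-outs: C. elegans N2 L1 survival/reproduction score at day 6, 20 °C (0: 0-10 worms, 1: 11-20, 2: 21-50, 3: >50, 4: overgrown/starved). C. elegans daf-2 dauer, D. dipsaci and M. hapla J2 mobility at day 5, 20 °C, and P. penetrans mobility at day 5, 20 °C, each relative to DMSO controls. M. hapla egg hatching at day 12, 25 °C, relative to the mean of 8 DMSO wells on the same plate.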

Row | Structure (SMILES) | proportion of mobile M. hapla J2
1 | Cc1ccc(-c2nnc(SCC(=O)Nc3nccs3)o2)cc1 | 1.04 (inactive)
2 | COc1ccc(-c2nnc(SCC(=O)c3ccccc3)o2)cc1 | 0.767 (inactive)
3 | CCOc1ccc(-c2nc(-c3cccnc3)no2)cc1OCC | 0.906 (inactive)
4 | Cc1ccc(SC(C)c2nc(-c3ccncc3)no2)cc1 (stereo not given) | 0.861 (inactive)
5 | CCOC(=O)c1sc(NC(=O)CSc2nnc(-c3ccc(Cl)cc3)o2)c(C(=O)OCC)c1C | 0.906 (inactive)
6 | Cc1c(C)n(C(=O)CSc2nnc(-c3ccccc3)o2)c2ccccc12 | 0.982 (inactive)
7 | CC(=O)c1c(C)cc(C)c(CSc2nnc(-c3ccco3)o2)c1C | 0.906 (inactive)
8 | O=C(CSc1nnc(-c2ccccc2)o1)Nc1ccccc1F | 0.85 (inactive)
9 | Clc1ccccc1-c1nc(-c2ccc3c(c2)OCO3)no1 | 0.983 (inactive)
10 | COc1nc2ccc(C)cc2cc1-c1noc(-c2cccnc2)n1 | 0.972 (inactive)
11 | CC(Oc1ccccc1)c1nc(-c2ccccn2)no1 (stereo not given) | 0.937 (inactive)
12 | COc1ccc(-c2noc(-c3ccc(C)cc3)n2)cc1 | 0.998 (inactive)
13 | CC(C)c1ccc(NC(=O)CSc2nnc(-c3ccc(Br)cc3)o2)cc1 | 1.03 (inactive)
14 | COc1cccc(-c2noc(COc3cc(C)cc(C)c3)n2)c1 | 1.02 (inactive)
15 | COc1ccc(Cl)cc1-c1noc(COc2ccccc2)n1 | 0.953 (inactive)
16 | CCCc1ccc(-c2ccc(-c3nc(-c4ccccn4)no3)cc2)cc1 | 0.978 (inactive)
17 | O=C(CSc1nnc(-c2cccc(Cl)c2)o1)NC1CCCCC1 | 0.874 (inactive)
18 | Cc1cccc(-c2nnc(SCC(=O)Nc3ccccc3C(C)C)o2)c1 | 0.892 (inactive)
19 | Cn1cc(C(=O)CSc2nnc(-c3cccc(Cl)c3)o2)c2ccccc21 | 0.999 (inactive)
20 | Cc1ccc(-c2nc(-c3ccncc3)no2)cc1Cl | 0.852 (inactive)

Row | Structure (SMILES) | proportion of mobile M. hapla J2
21 | Clc1cc(Br)ccc1OCc1nc(-c2cccnc2)no1 | 1.04 (inactive)
22 | Cc1ccc(C)c(-c2nc(-c3ccc(Cl)cc3)no2)c1 | 0.93 (inactive)
23 | CCCOc1ccc(-c2nc(-c3ccncc3)no2)cc1 | 0.85 (inactive)
24 | Clc1cc(Br)ccc1OCc1nc(-c2ccccc2)no1 | 0.818 (inactive)
25 | Brc1ccc(-c2noc(-c3ccc(Br)o3)n2)o1 | 0.949 (inactive)
26 | c1ccc2c(-c3nc(-c4ccncc4)no3)cccc2c1 | 0.917 (inactive)
27 | COc1ccccc1-c1nc(-c2ccc(Br)cc2)no1 | 1.04 (inactive)
28 | COc1ccc(-c2noc(COc3ccc(F)cc3)n2)cc1 | 0.891 (inactive)
29 | CCOC(=O)c1sc(NC(=O)CSc2nnc(-c3ccc(Cl)cc3)o2)c(C#N)c1C | 0.929 (inactive)
30 | O=C(CSc1nnc(-c2ccco2)o1)NC1CCCCC1 | 0.824 (inactive)
31 | Cc1cccc(-c2nnc(SCC(=O)NCCc3ccccc3)o2)c1 | 0.872 (inactive)
32 | O=S(=O)(CCC(F)=C(F)F)c1ncc(Cl)s1 [fluensulfone] | 0.0622 (active)
33 | Fc1ccc(OCc2nc(-c3ccc(Br)cc3)no2)cc1 | 0.95 (inactive)
34 | Cc1ccc(-c2nnc(SCC(=O)Nc3ccccc3)o2)cc1 | 0.996 (inactive)
35 | Clc1ccc(-c2nc(C3CCCCC3)no2)cc1 | 1.04 (inactive)
36 | COc1ccccc1-c1nc(-c2ccc(C)cc2)no1 | 1.01 (inactive)
37 | CC(C)Oc1ccc(-c2nc(-c3cccnc3)no2)cc1 | 0.899 (inactive)
38 | Cn1c(SCc2ccc(Cl)cc2)nnc1-c1ccco1 | 1.05 (inactive)
39 | COc1ccc(-c2nc(-c3ccc(C(F)(F)F)cc3)no2)cc1 | 0.966 (inactive)
40 | COc1nc(-c2ccccc2)ccc1-c1noc(C(C)C)n1 | 0.776 (inactive)
